From the supplement of paper PMC12645437, “Orthogonal IMiD-Degron Pairs Induce Selective Protein Degradation in Cells” (ACS Chemical Biology, 2025)
Whole data set: some 8,300 sequences, median “log2 fold change of degron read counts, EGFP-low vs EGFP+ sorted cells (limma voom), compound-induced degradation” near -1.1, cut for the highest 2% near 3.2. The sample as a whole holds a higher share of the highest values than the screen did.

T1: CRBN, Q96SW2
T1 chain: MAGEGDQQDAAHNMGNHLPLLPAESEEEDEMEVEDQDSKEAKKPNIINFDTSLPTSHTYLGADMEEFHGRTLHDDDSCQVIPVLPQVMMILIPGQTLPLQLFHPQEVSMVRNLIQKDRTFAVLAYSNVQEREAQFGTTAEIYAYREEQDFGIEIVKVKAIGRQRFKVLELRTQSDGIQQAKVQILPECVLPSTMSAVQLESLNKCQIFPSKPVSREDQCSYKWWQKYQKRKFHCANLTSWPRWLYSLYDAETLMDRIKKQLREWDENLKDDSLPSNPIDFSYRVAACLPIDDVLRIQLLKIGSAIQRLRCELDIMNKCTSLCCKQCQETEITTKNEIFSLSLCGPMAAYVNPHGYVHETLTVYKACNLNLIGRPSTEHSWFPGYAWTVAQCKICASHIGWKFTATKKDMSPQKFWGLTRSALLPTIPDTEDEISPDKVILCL

B1: 46F_47Y_49P_50V_52G_53A_54K_55F_67L_, Q9UKT9 (peptide)
chain: FYCPVCGAKFTQKGNLLRHIKL
B2: 46F_47S_49E_50V_52G_53A_54H_55F_67L_, Q9UKT9 (peptide)
chain: FSCEVCGAHFTQKGNLLRHIKL
B3: 46F_47G_49E_50I_52G_53A_54M_55F_67L_, Q9UKT9 (peptide)
chain: FGCEICGAMFTQKGNLLRHIKL
B4: 46F_47C_49E_50I_52G_53A_54M_55F_67L_, Q9UKT9 (peptide)
chain: FCCEICGAMFTQKGNLLRHIKL
B5: 46F_47M_49E_50I_52G_53A_54M_55F_67L_, Q9UKT9 (peptide)
chain: FMCEICGAMFTQKGNLLRHIKL
B6: 46F_47F_49E_50I_52G_53A_54M_55F_67L_, Q9UKT9 (peptide)
chain: FFCEICGAMFTQKGNLLRHIKL
B7: 46F_47A_49E_50I_52G_53A_54M_55F_67L_, Q9UKT9 (peptide)
chain: FACEICGAMFTQKGNLLRHIKL
B8: 46F_47E_49E_50I_52G_53A_54M_55F_67L_, Q9UKT9 (peptide)
chain: FECEICGAMFTQKGNLLRHIKL
B9: 46F_47D_49E_50I_52G_53A_54M_55F_67L_, Q9UKT9 (peptide)
chain: FDCEICGAMFTQKGNLLRHIKL
B10: 46F_47N_49E_50I_52G_53A_54M_55F_67L_, Q9UKT9 (peptide)
chain: FNCEICGAMFTQKGNLLRHIKL
B11: 46F_47H_49E_50I_52G_53A_54M_55F_67L_, Q9UKT9 (peptide)
chain: FHCEICGAMFTQKGNLLRHIKL
B12: 46F_47W_49E_50I_52G_53A_54M_55F_67L_, Q9UKT9 (peptide)
chain: FWCEICGAMFTQKGNLLRHIKL
B13: 46F_47L_49E_50I_52G_53A_54M_55F_67L_, Q9UKT9 (peptide)
chain: FLCEICGAMFTQKGNLLRHIKL
B14: 46F_47Q_49E_50I_52G_53A_54M_55F_67L_, Q9UKT9 (peptide)
chain: FQCEICGAMFTQKGNLLRHIKL
B15: 46L_47D_49N_50Q_52G_53F_54Q_55C_67L_, Q9UKT9 (peptide)
chain: LDCNQCGFQCTQKGNLLRHIKL
B16: 46F_47I_49P_50V_52G_53A_54T_55F_67L_, Q9UKT9 (peptide)
chain: FICPVCGATFTQKGNLLRHIKL
B17: 46F_47K_49E_50I_52G_53H_54H_55F_67L_, Q9UKT9 (peptide)
chain: FKCEICGHHFTQKGNLLRHIKL
B18: 46F_47N_49N_50Q_52G_53R_54P_55F_67L_, Q9UKT9 (peptide)
chain: FNCNQCGRPFTQKGNLLRHIKL
B19: 46F_47V_49P_50Q_52G_53A_54M_55F_67L_, Q9UKT9 (peptide)
chain: FVCPQCGAMFTQKGNLLRHIKL
B20: 46F_47E_49P_50Q_52G_53A_54F_55F_67L_, Q9UKT9 (peptide)
chain: FECPQCGAFFTQKGNLLRHIKL
B21: 46F_47E_49D_50Q_52G_53A_54A_55F_67L_, Q9UKT9 (peptide)
chain: FECDQCGAAFTQKGNLLRHIKL
B22: 46F_47T_49E_50Q_52G_53A_54C_55F_67L_, Q9UKT9 (peptide)
chain: FTCEQCGACFTQKGNLLRHIKL
B23: 46F_47W_49P_50Q_52G_53A_54V_55F_67L_, Q9UKT9 (peptide)
chain: FWCPQCGAVFTQKGNLLRHIKL
B24: 46F_47Y_49E_50I_52G_53A_54M_55F_67L_, Q9UKT9 (peptide)
chain: FYCEICGAMFTQKGNLLRHIKL
B25: 46F_47T_49E_50I_52G_53A_54M_55F_67L_, Q9UKT9 (peptide)
chain: FTCEICGAMFTQKGNLLRHIKL
B26: 46F_47I_49E_50I_52G_53A_54M_55F_67L_, Q9UKT9 (peptide)
chain: FICEICGAMFTQKGNLLRHIKL
B27: 46F_47A_49P_50Q_52G_53A_54A_55F_67L_, Q9UKT9 (peptide)
chain: FACPQCGAAFTQKGNLLRHIKL
B28: 46F_47C_49E_50V_52G_53A_54G_55F_67L_, Q9UKT9 (peptide)
chain: FCCEVCGAGFTQKGNLLRHIKL
B29: 46F_47Y_49E_50V_52G_53A_54G_55F_67L_, Q9UKT9 (peptide)
chain: FYCEVCGAGFTQKGNLLRHIKL
B30: 46F_47F_49E_50V_52G_53A_54G_55F_67L_, Q9UKT9 (peptide)
chain: FFCEVCGAGFTQKGNLLRHIKL
B31: 46F_47E_49E_50V_52G_53A_54G_55F_67L_, Q9UKT9 (peptide)
chain: FECEVCGAGFTQKGNLLRHIKL
B32: 46F_47R_49E_50V_52G_53A_54G_55F_67L_, Q9UKT9 (peptide)
chain: FRCEVCGAGFTQKGNLLRHIKL
B33: 46F_47A_49E_50V_52G_53A_54G_55F_67L_, Q9UKT9 (peptide)
chain: FACEVCGAGFTQKGNLLRHIKL
B34: 46F_47D_49E_50V_52G_53A_54G_55F_67L_, Q9UKT9 (peptide)
chain: FDCEVCGAGFTQKGNLLRHIKL
B35: 46F_47H_49E_50V_52G_53A_54G_55F_67L_, Q9UKT9 (peptide)
chain: FHCEVCGAGFTQKGNLLRHIKL
B36: 46F_47G_49E_50V_52G_53A_54G_55F_67L_, Q9UKT9 (peptide)
chain: FGCEVCGAGFTQKGNLLRHIKL
B37: 46F_47Q_49E_50V_52G_53A_54G_55F_67L_, Q9UKT9 (peptide)
chain: FQCEVCGAGFTQKGNLLRHIKL
B38: 46F_47L_49E_50V_52G_53A_54G_55F_67L_, Q9UKT9 (peptide)
chain: FLCEVCGAGFTQKGNLLRHIKL
B39: 46F_47I_49E_50V_52G_53A_54G_55F_67L_, Q9UKT9 (peptide)
chain: FICEVCGAGFTQKGNLLRHIKL

Target: T1, CRBN, Q96SW2
Experiment: log2 fold change of degron read counts, EGFP-low vs EGFP+ sorted cells (limma voom), compound-induced degradation; higher = more compound-induced degradation of the degron-EGFP fusion; degrons are variants of IKZF1/3 zinc finger 2; compound dose not given here
Settings: Jurkat, 18 h
[1] = compound: compound 19 (5-tert-butyl-thalidomide)
[2] = compound: compound 22 (5-morpholino-thalidomide)
[3] = compound: compound 33 (diphenyl IMiD analogue)
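Further: pooled lentiviral library of zinc finger degron-EGFP fusions in mCherry-positive Jurkat cells, FACS-sorted after compound exposure, with degron abundance counted by next-generation sequencing.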

Row | Sequence | log2 fold change of degron read counts [1] | log2 fold change of degron read counts [2] | log2 fold change of degron read counts [3] | log2 fold change of degron read counts (compound: thalidomide)
1 | B1 | 2.58 | 2.82 | 1.14 | 0.354
2 | B2 | 2.19 | 0.401 | 0.505 | 0.0402
3 | B3 | 3 | 2.34 | 1.39 | 0.523
4 | B4 | 2.28 | 1.35 | 2.11 | 1.39
5 | B5 | -0.964 | -0.957 | 1.9 | 0.514
6 | B6 | 3.34 | 3.12 | 1.91 | 0.537
7 | B7 | 3.3 | 1.74 | 0.378 | -0.0211
8 | B8 | -0.963 | -1.94 | 0.392 | 1.16
9 | B9 | 0.132 | -1.04 | -0.408 | 0.217
10 | B10 | 1.65 | -0.456 | -0.467 | -0.552
11 | B11 | 2.38 | 1.87 | 1.06 | -0.251
12 | B12 | 3.33 | 3.63 | 2.34 | 0.517
13 | B13 | -0.288 | -1.63 | 0.563 | 0.887
14 | B14 | -0.0508 | 2.24 | 2.45 | 3.57
15 | B15 | -2.46 | -2.61 | -2.96 | -1.93
16 | B16 | -1.38 | 1.38 | 1.48 | 1.83
17 | B17 | -3.82 | -3.97 | -3.56 | -3.72
18 | B18 | -1.93 | -2 | -2.66 | -2.05
19 | B19 | -2.14 | -0.591 | 0.3 | -0.862
20 | B20 | -2.8 | -3.69 | -1.82 | -1.91

Row | Sequence | log2 fold change of degron read counts [1] | log2 fold change of degron read counts [2] | log2 fold change of degron read counts [3] | log2 fold change of degron read counts (compound: thalidomide)
21 | B21 | -1.3 | -3.38 | -1.76 | -1.6
22 | B22 | -1.75 | -1.02 | 0.816 | 0.182
23 | B23 | -0.18 | 1.02 | 0.693 | -0.596
24 | B24 | 3.62 | 3.42 | 2.55 | 0.91
25 | B25 | 0.136 | 0.966 | 1.62 | 1.82
26 | B26 | -0.357 | 1.35 | 2.3 | 2.13
27 | B27 | 1.65 | -0.791 | 0.0272 | -1.04
28 | B28 | 3.35 | 1.74 | 1.47 | 1.17
29 | B29 | 3.31 | 3.22 | 2.6 | 0.445
30 | B30 | 3.65 | 2.72 | 1.51 | 0.512
31 | B31 | 1.72 | -1.52 | 0.852 | 1.21
32 | B32 | 2.66 | 2.02 | 2.33 | 1.57
33 | B33 | 3.4 | 1.13 | -0.271 | 0.383
34 | B34 | 1.18 | -1.45 | -1.35 | -0.721
35 | B35 | 3.18 | 1.07 | 2.01 | -0.276
36 | B36 | 1.93 | -0.105 | 0.538 | -0.636
37 | B37 | 2.45 | 1.65 | 1.38 | 3.21
38 | B38 | 2.28 | -0.0355 | 1.42 | 1.08
39 | B39 | -0.137 | 2.66 | 2.12 | 2.56
